An excerpt weighted towards active compounds, which were near 21% of everything screened.
CYP2C9 activ: CYP2C9 (human) activation; AID 1024; recombinant CYP2C9, luciferin-H conversion, luminescence; hits give high values; factor 1 = untreated enzyme, 0 = blocked; P11712; activation factor at 5 µM; actives 1.4% (n = 96,000);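 active = activation factor of 2 or more for CYP2C9 at a 5 µM dose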;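 also: 0 = sulfaphenazole-blocked wells and 1 = vehicle-only wells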
CYP2C19 inh: human CYP2C19 inhibition. CYP2C19 Supersomes, luciferin-H EGE luminescence, 30 min. inhibition, % at 5 µM. AID 778. actives 21% (n = 96,000). P33261;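 active = CYP2C19 inhibition above a set limit at 5 µM in the primary screen, cut at about 50% in these data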;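 also: plate controls were negative control wells for no effect and 2.5 mM tranylcypromine positive control for full effect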
Target sequence (P33261 whole entry, looked up): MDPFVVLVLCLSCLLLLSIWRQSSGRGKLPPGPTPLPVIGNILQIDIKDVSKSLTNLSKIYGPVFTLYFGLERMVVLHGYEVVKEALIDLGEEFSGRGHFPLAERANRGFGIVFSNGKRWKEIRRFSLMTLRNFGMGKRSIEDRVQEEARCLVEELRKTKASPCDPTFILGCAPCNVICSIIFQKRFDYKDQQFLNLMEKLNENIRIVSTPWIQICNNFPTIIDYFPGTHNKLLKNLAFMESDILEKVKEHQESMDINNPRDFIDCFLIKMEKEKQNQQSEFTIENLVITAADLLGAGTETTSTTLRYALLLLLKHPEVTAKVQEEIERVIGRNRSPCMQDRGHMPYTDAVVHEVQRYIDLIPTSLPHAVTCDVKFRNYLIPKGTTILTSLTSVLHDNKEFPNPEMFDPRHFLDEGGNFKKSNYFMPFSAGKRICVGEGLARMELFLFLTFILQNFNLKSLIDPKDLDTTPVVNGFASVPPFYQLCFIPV
MRP-1 activ: activates MRP-1 | viability increase, % at 10 µM | actives 0.61% (n = 140,000) | H69AR cells + doxorubicin, viability rescue, CellTiter-Glo;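 active = viability gain under doxorubicin at or above a set limit, the compound median plus 3 SD, cut at about 4.7% in these data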;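 also: MRP-1 overexpressing cells given doxorubicin 25 µM after compound pretreatment; 18-22 h compound pretreatment then 72 h with doxorubicin before readout; 0% = doxorubicin-only wells and 100% = vehicle-treated cells without doxorubicin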
CYP2C19 act: cytochrome P450 2C19 (human) activation. 96,000 tested, under 10 active. recombinant CYP2C19, luciferin-H EGE luminescence; hits give high values; 0 = fully inhibited enzyme, 1 = untreated enzyme. activation factor at 5 µM;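 active = activation factor of at least 2 at 5 µM in the primary screen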;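 also: 0 = wells with 2.5 mM tranylcypromine and 1 = vehicle-only wells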
MRP reversal: MRP-mediated drug resistance reversal | H69AR cells + 2 uM doxorubicin, CellTiter-Glo, 72 h | actives 0.04% (n = 85,000) | differential viability (reversal), % at 10 µM;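 active = viability drop by adding the cancer drug above about 55%, with treated viability meeting a 40% cutoff, limit read from the data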;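 also: viability without doxorubicin minus viability with 2 µM doxorubicin for each compound; larger differential means the compound sensitizes cells more to doxorubicin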
CYP2C9 inhib: blocks human cytochrome P450 2C9; inhibition, % at 5 µM; actives 20% (n = 96,000); AID 777; CYP2C9 Supersomes, luciferin-H conversion, luminescence;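 active = blocking of liver enzyme CYP2C9 beyond about 50% at 5 µM, limit read from the data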
* = called active by the depositor; . = not tested or not shown.

SMILES	CYP2C9 activ	CYP2C19 inh	MRP-1 activ	CYP2C19 act	MRP reversal	CYP2C9 inhib
CC1(C)CC(=O)C2=C(C1)Nc1ccccc1N=C2	.	.	-4	.	0	.
COc1ccc(NC(=O)C2CCN(S(=O)(=O)c3ccc(C)cc3)CC2)cc1OC	1.1	6	-1	0.9	-10	-11
COc1ccc(Cl)cc1C(=O)n1nc(C)cc1C	1.1	27	-1	0.7	1	-13
Cc1ccc(Sc2ncccc2COC(=O)Nc2ccccc2)cc1	0.4	21	-4	0.8	.	55*
COC(=O)c1ccc2c(c1)SC1=C(CCCC1=O)N2	0.8	83*	-1	0.2	18	20
COc1ccccc1NC(=O)N1CCc2[nH]c3ccc(F)cc3c2C1	1.3	67*	0	0.3	4	-30
COc1cccc(Nc2nc(-c3sc(NC(=O)c4ccco4)nc3C)cs2)c1	0.3	47	-2	0.5	.	72*
COc1ccc(-c2noc(-c3ccc(Cl)cc3[N+](=O)[O-])n2)cc1OC	.	.	1	.	.	.
Cc1ccccc1NC(=O)Nc1nc2ccc(S(C)(=O)=O)cc2s1	.	.	-4	.	.	.
CCC(=O)NC(NC(=S)Nc1c(C)n(C)n(-c2ccccc2)c1=O)C(Cl)(Cl)Cl (stereo unspecified)	.	.	3	.	.	.
CC(=O)NS(=O)(=O)c1cccnc1Nc1cccc(Cl)c1C	.	.	3	.	.	.
Cn1c(=O)c2ncn(CC(=O)Nc3cccc(-c4nc5ccccc5s4)c3)c2n(C)c1=O	0.5	22	-1	0.8	.	50*
CCC(CO)NCc1cc(OC)c(OCC(=O)NCCc2ccccc2)cc1Br (stereo unspecified)	.	.	-3	.	.	.
COc1ccnc(Oc2ccc(C)cc2C)c1C#N	0.9	39	0	0.6	.	8
COc1cc(NS(=O)(=O)c2cc(C)ccc2OC)c(OC)cc1Cl	0.7	67*	-3	0.3	31	28
Brc1ccc(-c2nn3c(Cc4ccccc4)nnc3s2)o1	0.9	68*	0	0.3	8	13
CCCC(=O)CN1C(=O)C2(OCCO2)c2ccccc21	0.9	6	-1	0.9	1	11
COc1ccccc1OCc1ccc(C(=O)Nc2ccncc2)o1	0	100*	0	0	3	98*
CC(=O)Nc1ccc(S(=O)(=O)N2CCC(n3cnc4cc(F)ccc43)CC2)cc1	0.4	26	-2	0.7	-6	60*
CCC(=O)NC(Nc1cc(C)cc(C)n1)(C(F)(F)F)C(F)(F)F	.	.	-2	.	-8	.
CCN(CC)S(=O)(=O)c1ccc(N2CCOCC2)c(NC(=O)C2CCCC2)c1	.	.	-3	.	.	.
COc1ccc(C)cc1S(=O)(=O)N1CCN(S(=O)(=O)c2cc(C)ccc2OC)CC1	0.1	75*	-2	0.2	-1	87*
O=C(COc1ccccc1)Nc1ccccc1N1CCN(c2ccc(F)cc2)CC1	0.9	-4	-2	1	2	8
N=c1oc2c3c4c(cc2cc1C(=O)Nc1ccccc1)CCCN4CCC3	0.9	11	6.4*	0.9	.	7
CCOC(=O)C1C(c2ccc(O)c(OC)c2)NC(=S)NC1(O)C(F)(F)F (stereo unspecified)	.	.	0	.	.	.
SMILES	CYP2C9 activ	CYP2C19 inh	MRP-1 activ	CYP2C19 act	MRP reversal	CYP2C9 inhib
CCOc1cc(-c2nc(-c3cc(OC)c(OC)c(OC)c3)no2)cc(OCC)c1OCC	.	.	.	.	-7	.
CCOC(=O)CSc1nc2cc(C(=O)N3CCCC3)ccc2c(=O)n1Cc1ccccc1	0.6	45	-2	0.6	-12	42
Cc1cccn2c(=O)c(/C=C(\C#N)C(=O)NCc3ccco3)c(N3CCCC(C)C3)nc12 (stereo unspecified)	.	.	0	.	.	.
O=C(O)C1CC=CCC1C(=O)Nc1cccc(Cl)c1 (stereo unspecified)	1.1	4	0	1	-10	-9
O=C(COc1ccccc1Cl)Nc1cc(Cl)ccc1Oc1ccccc1	0.9	-2	-3	1	.	11
COc1ccc(F)cc1S(=O)(=O)Nc1cccc(C(=O)O)c1	.	.	-1	.	.	.
Cc1cccc(N2CCN(C(c3cccs3)c3nnnn3C(C)(C)C)CC2)c1C (stereo unspecified)	0.5	45	1	0.6	16	54*
Cc1cccc(-c2c3c(=O)n(C)c(=O)n(C)c3c3c(C)cc(C)nn23)c1	.	.	.	.	6	.
Cc1cc(C)nc(NC(=O)CSc2nc3cc(Cl)ccc3s2)n1	2.7*	-1	-3	1	-5	-167
Fc1ccc(-c2nnn(Cc3nc4ccccc4s3)n2)cc1	0.7	89*	2	0.1	4	33
CCOC(=O)c1cnc2nc(NCc3ccc(OCc4ccccc4)cc3)[nH]n2c1=O	0.1	19	1	0.8	5	87*
COc1ccccc1OCCn1cc(/C=N/n2cnnc2)c2ccccc21	.	.	-3	.	.	.
COc1ccc(C2C=C(C34CC5CC(CC(C5)C3)C4)NC(=S)N2)cc1 (stereo unspecified)	.	.	-4	.	.	.
O=c1cc(-c2cccc3ccccc23)[nH][nH]1	.	.	-2	.	0	.
O=C(NC1CCCCCC1)C1c2ccccc2C(=O)N1Cc1cccnc1 (stereo unspecified)	1	52*	-1	0.5	7	2
CCOc1ccccc1NC(=O)N1CCC(NC(=O)c2ccccc2C)CC1	2.3*	7	-2	0.9	-8	-132
O=C(CSc1nc(Nc2ccccc2)nc(N2CCOCC2)n1)Nc1ccccc1Cl	0	95*	-1	0	-2	97*
CCN(CC)S(=O)(=O)c1cccc(C(=O)N[C@H](C(=O)NCc2ccccc2F)C(C)C)c1	0.2	20	-1	0.8	.	85*
COc1ccccc1CN(Cc1cc2cc(C)ccc2[nH]c1=O)Cc1nnnn1CC1CCCO1 (stereo unspecified)	0.4	24	-5	0.8	32	56*
COc1ccc(-c2cn3cc(Cl)ccc3n2)cc1OC	0.2	80*	-3	0.2	-14	79*
CCCCOC(=O)CSC1=C(C#N)C(c2ccc3c(c2)OCO3)CC(=O)N1 (stereo unspecified)	0.4	48	-2	0.5	-7	57*
CCn1c2ccccc2c2cc(NC(=O)CCCN3C(=O)CCC3=O)ccc21	1.9	49	-2	0.5	-17	-89
COc1cc(S(=O)(=O)NCC2COCCO2)ccc1-n1cnnn1 (stereo unspecified)	0.9	28	-1	0.7	5	8
Cc1ccc(C)c(N2CCN(C(=O)CN(C)S(=O)(=O)c3cnc[nH]3)CC2)c1	0	92*	-1	0.1	15	100*
CC(C)(C)c1ccc(Cn2nnc3c(=O)[nH]c(C4CCCN(C(=O)Cc5cccs5)C4)nc32)cc1 (stereo unspecified)	0.4	28	-1	0.7	-5	57*
SMILES	CYP2C9 activ	CYP2C19 inh	MRP-1 activ	CYP2C19 act	MRP reversal	CYP2C9 inhib
O=C(CN1CCN(Cc2ccccc2F)C1=O)NCc1cccnc1	0.7	-1	0	1	3	26
CCn1c(SCC(=O)c2ccc(CNC(C)=O)o2)nnc1-c1cccs1	1	39	-3	0.6	-6	1
Cn1cccc1CNC(=O)Nc1ccc(Cl)cc1	0.8	59*	0	0.4	-15	23
CCCc1cc(C(=O)Cc2ccc(C(=O)OCC)o2)c(O)cc1O	0.1	93*	-3	0.1	-2	91*
C(#CCN1CCOCC1)COCCCOC(c1ccccc1)c1ccccc1	0.3	59*	-2	0.4	1	70*
COc1cc(S(=O)(=O)N2CCN(Cc3ccc4c(c3)OCO4)CC2)c(C)cc1C	1	32	-3	0.7	-12	-2
